We go through 10 compounds from PubChem BioAssay (NCI).

Compounds without any hit were thinned out: in the full panel of roughly 79,000, 15% have a hit. A number with no mark means an inactive call. Calls of active or inactive are those of the source. Cut-off read from the data, not from the text of the source: active = growth inhibition above about 70%; inactive = the rest.

A short description of experiment [1]: NCI Yeast Anticancer Drug Screen. Data for the rad50 strain (AID 155).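 Note: 0% = growth of vehicle-only cultures of the same strain.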 Particulars: S. cerevisiae rad50 strain growth inhibition, active compounds read high. Summed up: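 Relative growth inhibition (compound vs vehicle) was measured in yeast with a defined repair-gene alteration.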
A short description of experiment [2]: NCI Yeast Anticancer Drug Screen. Data for the mec2-1 strain (AID 157). Conditions: S. cerevisiae mec2-1 strain, active compounds read high. In outline: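 Each compound was tested on mec2-1 yeast, a strain altered in DNA damage repair or cell cycle control. Growth inhibition is reported relative to vehicle.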
A short description of experiment [3]: NCI Yeast Anticancer Drug Screen. Data for the sgs1 mgt1 strain (AID 161).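 Note: 0% = growth of cultures given vehicle only.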 Particulars: S. cerevisiae sgs1 mgt1 strain, active compounds read high. Summed up: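 Genetically altered yeast, compound exposure, growth inhibition relative to vehicle.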
A short description of experiment [4]: NCI Yeast Anticancer Drug Screen. Data for the cln2 rad14 strain (AID 165).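 Note: 0% = growth equal to vehicle treated cultures.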 Particulars: S. cerevisiae cln2 rad14 strain, active compounds read high. Summed up: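 Test compounds were added to cln2 rad14 yeast cultures; inhibition of growth was then determined by comparison with vehicle treatment.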
Experiment [5] in a line: NCI Yeast Anticancer Drug Screen. Data for the bub3 strain (AID 167). Particulars: S. cerevisiae bub3 mutant strain, active compounds read high. Summed up: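 Screening used yeast with an engineered genetic alteration affecting cell cycle control. Compound-exposed cultures were compared with vehicle cultures, and reduced growth was taken as inhibition.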
The nature of experiment [6]: NCI Yeast Anticancer Drug Screen. Data for the mlh1 rad18 strain (AID 175). Particulars: S. cerevisiae mlh1 rad18 strain growth inhibition, active compounds read high. Summed up:
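Inhibition values reflect reduced growth of mutant yeast versus vehicle-treated controls following compound exposure; the mutations affect DNA damage repair.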

Setting [7] is: at 5.0 µM (retest, dose inferred, filed as 0.5).
Setting [8] is: at 50.0 µM (retest, dose inferred, filed as 5.0).

On to `CCCCCCCCCCCCCCCCNC(=O)/C(=C\c1ccccc1O)NC(=O)c1ccccc1`, for which the growth inhibition was 0% in experiment [1] (setting [7]); 6% in experiment [1] (setting [8]); 66.2% in experiment [1] (at 50.0 µM); -8% in experiment [2] (setting [7]); -2% in experiment [2] (setting [8]); 35.1% in experiment [2] (at 50.0 µM). Further, the growth inhibition in experiment [3] (setting [7]) is 0%; in experiment [3] (setting [8]), 14%; in experiment [3] (at 50.0 µM) it was 71.7% (active); in experiment [4] (setting [7]), 33%; in experiment [4] (setting [8]) it was -20%; in experiment [4] (at 50.0 µM), 27.3%. For the same compound, the growth inhibition was 2% in experiment [5] (setting [7]); 8% in experiment [5] (setting [8]); 73.7% (active) in experiment [5] (at 50.0 µM); 18% in experiment [6] (setting [7]); -6% in experiment [6] (setting [8]); 67.6% in experiment [6] (at 50.0 µM).
Take `Cc1cc(Br)cc(C)c1NC(=O)C(=O)C(C(=O)c1ccc2ccccc2c1)C1OC(=O)c2ccccc21` (stereo not given): the growth inhibition was 4% in experiment [1] (setting [7]); 38% in experiment [1] (setting [8]); 12.5% in experiment [1] (at 50.0 µM); 4% in experiment [2] (setting [7]); 19% in experiment [2] (setting [8]); 14.3% in experiment [2] (at 50.0 µM). The growth inhibition in experiment [3] (setting [7]) was 10%; in experiment [3] (setting [8]), 11%; in experiment [3] (at 50.0 µM) it was 27.7%; in experiment [4] (setting [7]), 1%; in experiment [4] (setting [8]), -14%; in experiment [4] (at 50.0 µM), 70% (active). Further, the growth inhibition in experiment [5] (setting [7]) is 5%; in experiment [5] (setting [8]), 23%; in experiment [5] (at 50.0 µM), 31.5%; in experiment [6] (setting [7]) it was 4%; in experiment [6] (setting [8]), 19%; in experiment [6] (at 50.0 µM) it was 31.8%.
In the case of `C=C(CN(C)C)C(=O)c1ccc(C)cc1C`, the growth inhibition in experiment [1] (setting [7]) was 34%; in experiment [1] (setting [8]), 99% (active); in experiment [1] (at 50.0 µM), 99.4% (active); in experiment [2] (setting [7]), 18%; in experiment [2] (setting [8]) it was 99% (active); in experiment [2] (at 50.0 µM), 99.5% (active). Moreover, the growth inhibition was 64% in experiment [3] (setting [7]); 99% (active) in experiment [3] (setting [8]); 99.4% (active) in experiment [3] (at 50.0 µM); 24% in experiment [4] (setting [7]); 99% (active) in experiment [4] (setting [8]); 99.3% (active) in experiment [4] (at 50.0 µM). Besides, the growth inhibition in experiment [5] (setting [7]) was 77% (active); in experiment [5] (setting [8]) it was 99% (active); in experiment [5] (at 50.0 µM) it was 56%; in experiment [6] (setting [7]), 74% (active); in experiment [6] (setting [8]) it was 99% (active); in experiment [6] (at 50.0 µM), 99.2% (active).
As for `CC(=O)OC/C=C/CCCOC(C)=O`, the growth inhibition was -15% in experiment [1] (setting [7]); 4% in experiment [1] (setting [8]); 77.8% (active) in experiment [1] (at 50.0 µM); -12% in experiment [2] (setting [7]); -17% in experiment [2] (setting [8]); 64.3% in experiment [2] (at 50.0 µM). Also, the growth inhibition is -7% in experiment [3] (setting [7]); 5% in experiment [3] (setting [8]); 84% (active) in experiment [3] (at 50.0 µM); 38% in experiment [4] (setting [7]); 31% in experiment [4] (setting [8]); 77.9% (active) in experiment [4] (at 50.0 µM). Further, the growth inhibition was 17% in experiment [5] (setting [7]); 19% in experiment [5] (setting [8]); 80.3% (active) in experiment [5] (at 50.0 µM); 5% in experiment [6] (setting [7]); -5% in experiment [6] (setting [8]); 62.6% in experiment [6] (at 50.0 µM).
Consider `CCOC(=O)C1=C(N)N(S(=O)(=O)c2ccc(C)cc2)CCC(C(=O)OC)=C1`, for which the growth inhibition in experiment [1] (setting [7]) is 3%; in experiment [1] (setting [8]) it was -4%; in experiment [1] (at 50.0 µM), 30.4%; in experiment [2] (setting [7]), 0%; in experiment [2] (setting [8]), 0%; in experiment [2] (at 50.0 µM) it was 31.9%. Moreover, the growth inhibition in experiment [3] (setting [7]) was 5%; in experiment [3] (setting [8]) it was -1%; in experiment [3] (at 50.0 µM), 82% (active); in experiment [4] (setting [7]), 5%; in experiment [4] (setting [8]) it was -6%; in experiment [4] (at 50.0 µM), -3.15%. The growth inhibition in experiment [5] (setting [7]) is 1%; in experiment [5] (setting [8]) it was -4%; in experiment [5] (at 50.0 µM), 26.2%; in experiment [6] (setting [7]), -2%; in experiment [6] (setting [8]), -3%; in experiment [6] (at 50.0 µM) it was 56.1%.
In the case of `CCCCN(CCCC)C(=O)c1ccc(OC(=O)OCC)c(OC)c1`, the growth inhibition in experiment [1] (setting [7]) is 4%; in experiment [1] (setting [8]), 6%; in experiment [1] (at 50.0 µM), 56.9%; in experiment [2] (setting [7]), 0%; in experiment [2] (setting [8]), 10%; in experiment [2] (at 50.0 µM) it was 37%. In addition, the growth inhibition in experiment [3] (setting [7]) is 2%; in experiment [3] (setting [8]) it was 31%; in experiment [3] (at 50.0 µM) it was 49.8%; in experiment [4] (setting [7]) it was 4%; in experiment [4] (setting [8]), 17%; in experiment [4] (at 50.0 µM) it was 8.8%. In addition, the growth inhibition in experiment [5] (setting [7]) was 2%; in experiment [5] (setting [8]), 24%; in experiment [5] (at 50.0 µM) it was 85.1% (active); in experiment [6] (setting [7]), -2%; in experiment [6] (setting [8]) it was 29%; in experiment [6] (at 50.0 µM), 17%.
For the compound `CCNc1ccccc1C`, the growth inhibition in experiment [1] (setting [7]) was 3%; in experiment [1] (setting [8]), 91% (active); in experiment [1] (at 50.0 µM), 98.7% (active); in experiment [2] (setting [7]) it was -1%; in experiment [2] (setting [8]) it was 88% (active); in experiment [2] (at 50.0 µM), 98.2% (active). Moreover, the growth inhibition in experiment [3] (setting [7]) is -2%; in experiment [3] (setting [8]), 86% (active); in experiment [3] (at 50.0 µM), 97% (active); in experiment [4] (setting [7]) it was 2%; in experiment [4] (setting [8]) it was 97% (active); in experiment [4] (at 50.0 µM), 96.4% (active). Further, the growth inhibition in experiment [5] (setting [7]) was 7%; in experiment [5] (setting [8]), 82% (active); in experiment [5] (at 50.0 µM), 97.7% (active); in experiment [6] (setting [7]), 3%; in experiment [6] (setting [8]) it was 97% (active); in experiment [6] (at 50.0 µM), 98.3% (active).
Regarding `C(=N\Nc1c2ccccc2nc2ccccc12)/c1ccc2c(c1)OCO2`, the growth inhibition in experiment [1] (setting [7]) is 0%; in experiment [1] (setting [8]) it was 97% (active); in experiment [1] (at 50.0 µM), 99.3% (active); in experiment [2] (setting [7]), 7%; in experiment [2] (setting [8]) it was 99% (active); in experiment [2] (at 50.0 µM) it was 84.8% (active). The growth inhibition was 0% in experiment [3] (setting [7]); 99% (active) in experiment [3] (setting [8]); 99.4% (active) in experiment [3] (at 50.0 µM); 2% in experiment [4] (setting [7]); 89% (active) in experiment [4] (setting [8]); 82% (active) in experiment [4] (at 50.0 µM). Further, the growth inhibition is -11% in experiment [5] (setting [7]); 93% (active) in experiment [5] (setting [8]); 99.2% (active) in experiment [5] (at 50.0 µM); 1% in experiment [6] (setting [7]); 98% (active) in experiment [6] (setting [8]); 99.3% (active) in experiment [6] (at 50.0 µM).
As for `O=c1[nH]c(C(F)(F)F)c(F)c(=O)[nH]1`, the growth inhibition in experiment [1] (setting [7]) is 0%; in experiment [1] (setting [8]), -2%; in experiment [1] (at 50.0 µM), 69.3%; in experiment [2] (setting [7]), 3%; in experiment [2] (setting [8]), 1%; in experiment [2] (at 50.0 µM), 93.5% (active). Besides, the growth inhibition is 2% in experiment [3] (setting [7]); 27% in experiment [3] (setting [8]); 86.7% (active) in experiment [3] (at 50.0 µM); 3% in experiment [4] (setting [7]); 5% in experiment [4] (setting [8]); 94.1% (active) in experiment [4] (at 50.0 µM). Also, the growth inhibition is -2% in experiment [5] (setting [7]); -5% in experiment [5] (setting [8]); 63.1% in experiment [5] (at 50.0 µM); -2% in experiment [6] (setting [7]); -3% in experiment [6] (setting [8]); 95% (active) in experiment [6] (at 50.0 µM).
Consider `O=S(=O)(/C=C/c1cccnc1)/C=C/c1cccnc1`, for which the growth inhibition in experiment [1] (setting [7]) was 0%; in experiment [1] (setting [8]) it was 2%; in experiment [1] (at 50.0 µM), -14.1%; in experiment [2] (setting [7]) it was 0%; in experiment [2] (setting [8]), -3%; in experiment [2] (at 50.0 µM), -1.65%. The growth inhibition in experiment [3] (setting [7]) was 1%; in experiment [3] (setting [8]), 6%; in experiment [3] (at 50.0 µM), 5.3%; in experiment [4] (setting [7]), 3%; in experiment [4] (setting [8]) it was 10%; in experiment [4] (at 50.0 µM) it was 82.8% (active). Moreover, the growth inhibition in experiment [5] (setting [7]) is -2%; in experiment [5] (setting [8]), 3%; in experiment [5] (at 50.0 µM) it was 20.8%; in experiment [6] (setting [7]) it was -4%; in experiment [6] (setting [8]) it was -1%; in experiment [6] (at 50.0 µM), 1.25%.
